Assay results from the supplement of paper PMC13380429.

Test system: Vero E6 infected with SARS-CoV-2
Experiment: inhibition of SARS-CoV-2 cytopathic effect; higher = more antiviral protection, active = above 15
Settings: 48 h

Measured: inhibition of SARS-CoV-2 cytopathic effect

Cc1c(C2CCN(CCc3ccccc3)CC2)noc1-c1ccc(Cl)cc1
inactive: 1 nM -1.74% | 8.33 nM 5.24% | 100 nM 6.13% | 833.33 nM 4.32% | 10000 nM -5.7%

CN[C@@H]1[C@@H](O)[C@@H](O[C@@H]2[C@@H](O)[C@H](O[C@H]3OC(CN)=CC[C@H]3N)[C@@H](N)C[C@H]2N)OC[C@]1(C)O [Sisomicin (sulfate)]
inactive: 1 nM 0.02% | 8.33 nM 0.45% | 100 nM 0.885% | 833.33 nM -0.63% | 10000 nM -0.58%

Cc1cc(C(=O)NOCCO)c(Nc2ccc(I)cc2F)n(C)c1=O
inactive: 1 nM -2.17% | 8.33 nM -8.75% | 100 nM -12% | 833.33 nM -15.5% | 10000 nM -16.9%

CS(=O)(=O)OCCCCOS(C)(=O)=O [busulfan]
inactive: 1 nM -2.94% | 8.33 nM -4.62% | 100 nM -3.55% | 833.33 nM -3.78% | 10000 nM -4.14%

CC1=CC(=C(c2ccc(N)cc2)c2ccc(N)cc2)C=CC1=N [basic-fuchsin]
inactive: 1 nM 0.76% | 8.33 nM 0.35% | 100 nM 1.45% | 833.33 nM -0.79% | 10000 nM -17.1%
